According to PubChem BioAssay (Tox21):
Inconclusive results are not listed. Where a call stands in place of a potency, no number is given. Unmarked numbers belong to inactive results. Calls of active or inactive are those of the source. Calls follow the shape of the full dose curve.

Assay: qHTS assay to identify small molecule agonists of the AP-1 signaling pathway (AID 1159526)
Details: ME-180 (cervical carcinoma) AP-1-bla reporter, beta-lactamase FRET ratio, 5 h; series mostly up to 76.8 µM; activation: at the top concentration

Row | SMILES | Potency | activation
1 | NNc1ccccc1 | inactive | –
2 | CN(C)NC(=O)CCC(=O)O | inactive | –
3 | CC(=O)C1CCOC1=O (stereo not given) | inactive | –
4 | CN(C)C(=O)C(c1ccccc1)c1ccccc1 | inactive | –
5 | CN1C(=O)CCS(=O)(=O)C1c1ccc(Cl)cc1 (stereo not given) | inactive | –
6 | Cc1ccc(O)c(C)c1 | inactive | –
7 | O=C(O)C1C(C(=O)O)C2(Cl)C(Cl)=C(Cl)C1(Cl)C2(Cl)Cl (stereo not given) | inactive | –
8 | Nc1ccc([As](=O)(O)O)cc1 | inactive | –
9 | CNC(=O)Oc1cccc2ccccc12 | inactive | –
10 | O=[N+]([O-])c1ccc(Cl)c(Cl)c1 | inactive | –
11 | CNC(=O)O/N=C/C(C)(C)S(C)(=O)=O | inactive | –
12 | CCCCC(CC)C(=O)Cl (stereo not given) | inactive | –
13 | CCNc1nc(Cl)nc(NC(C)C)n1 | inactive | –
14 | C=C(C)C(=O)OCC(CC)CCCC (stereo not given) | inactive | –
15 | Cc1ccc(N)cc1 | inactive | –
16 | Cc1cc(Cl)ccc1OC(C)C(=O)O (stereo not given) | inactive | –
17 | Cc1cccc(N)c1C | inactive | –
18 | CCOP(=S)(OCC)Oc1cc(C)nc(C(C)C)n1 | inactive | –
19 | OCC(O)CCl (stereo not given) | inactive | –
20 | Oc1c(Br)cc(Br)cc1Br | – | -2.5% [at 35.3 µM]
21 | Cc1cccc(C)c1N | inactive | –
22 | O=C(O)C(Br)Br | inactive | –
23 | Cc1ccccc1N | inactive | –
24 | CN(C)C(=O)Cl | inactive | –
25 | COC(C)(C)CCCC(C)C/C=C/C(C)=C/C(=O)OC(C)C (stereo not given) | inactive | –
26 | Cc1cccc(C)c1NC(=O)CN1CCCC1=O | inactive | –
27 | Oc1ccc(Cl)cc1 | inactive | –
28 | CC(C)(C)C(=O)CCl | inactive | –
29 | Nc1cc(Cl)cc(Cl)c1 | inactive | –
30 | CSc1nnc(C(C)(C)C)c(=O)n1N | inactive | –
